Activity calls are given as the source filed them. Where a call stands in place of a potency, no number is given. The call rests on the fitted dose curve.
Potency means the concentration at half of the fitted maximal effect.

The experiment deals with Muscarinic acetylcholine receptor M1 (Homo sapiens) (UniProt P11229). Kind of experiment: Cholinergic receptor muscarinic 1 (CHRM1) small molecule agonists, cell-based qHTS assay (AID 1963589). Further: nearly all actives have a fitted effect of over 35% in size. Particulars: CHRM1-CHO cells, agonist mode, calcium flux fluorescence; series mostly up to 76.8 µM. From the text: National Center for Advancing Translational Sciences [NCATS]
Muscarinic acetylcholine receptor M1 (Homo sapiens), sequence (P11229 whole entry, looked up): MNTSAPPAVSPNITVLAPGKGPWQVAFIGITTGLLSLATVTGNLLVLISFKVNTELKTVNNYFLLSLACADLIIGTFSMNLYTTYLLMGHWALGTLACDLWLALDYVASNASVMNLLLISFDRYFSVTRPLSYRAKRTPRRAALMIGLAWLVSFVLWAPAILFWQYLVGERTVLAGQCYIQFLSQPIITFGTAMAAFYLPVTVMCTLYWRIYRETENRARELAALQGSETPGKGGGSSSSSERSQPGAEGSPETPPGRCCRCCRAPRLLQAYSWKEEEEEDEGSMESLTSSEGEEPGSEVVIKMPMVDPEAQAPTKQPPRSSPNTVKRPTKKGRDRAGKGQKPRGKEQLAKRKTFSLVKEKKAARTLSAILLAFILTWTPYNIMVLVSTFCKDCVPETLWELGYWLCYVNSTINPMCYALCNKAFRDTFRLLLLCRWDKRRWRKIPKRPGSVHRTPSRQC
Division of Preclinical Innovation [DPI]
U.S. Environmental Protection Agency [EPA]
National Institutes of Environmental Health Sciences [NIEHS]
National Toxicology Program [NTP]
U.S. Food and Drug Administration [FDA]
The CHRM1 is a muscarinic receptor. This receptor plays a crucial role in learning and memory processes and has long been identified as a promising therapeutic target for the improvement of cognitive decline in Alzheimer's disease (AD). The CHRM1-CHO cell line stably expressing human muscarinic acetylcholine receptor M1 (CHRM1) can be used for screening agonists and antagonists of interactions between CHRM1 and its ligands. The CHRM1-CHO Calcium Flux Assay is a homogeneous fluorescence-based assay for detecting the intracellular calcium level using FDSS kinetic plate reader system.
CHRM1-CHO cells were dispensed at 1000 cells/3uL/well in 1536-well black-clear bottom plates using a Multidrop Dispenser. After the assay plates were incubated at a 37 C/5% CO2 incubator for 18 h, 3 uL of Dye Loading Buffer was transferred to the assay plate by a Flying Reagent Dispenser. The assay plates were incubated at 37 C for 1h. For agonist mode, 23 nL of compounds dissolved in DMSO, positive controls or DMSO only was transferred to the assay plate by a pin tool. […] Each test compound was measured at 15 concentrations in three independent runs.
For orientation: In qHTS, concentration-response curves come from the screen itself.
In the case of `CCO[Si](OCC)(OCC)c1ccccc1`, the Potency result was “inactive”.

In the case of `OCC(CO)N[C@H]1C[C@](O)(CO)[C@@H](O)[C@H](O)[C@H]1O`, the Potency entry is “inactive”.

For the compound `NC(=O)Nc1ccc(Cl)cc1`, the Potency result was “inactive”.

In the case of `O=C(/N=N/C(=O)OCc1ccccc1)OCc1ccccc1`, the Potency result was “inactive”.

Take `COc1nc(N)nc2nc[nH]c12`: the Potency result is “inactive”.

For `CN1N=C(C(N)=O)CCC1=O`, the Potency entry was “inactive”.

On to `OCCc1ccccn1`, for which the Potency result was “inactive”.

On to `C[C@]12CC[C@H]3[C@@H](CCC4=CC(=O)CC[C@@]43C)[C@@H]1CC[C@@H]2C(=O)CO`, for which the Potency entry was “inactive”.

Take `CC1=CC[C@@H]2C[C@H]1C2(C)C`: the activation was -0.0486% [at 15.8 µM] (inactive).

For the compound `CCC(=O)OC/C=C(\C)CCC=C(C)C`, the Potency result was “inactive”.

For the compound `FC(F)(F)c1cccc(Cl)c1`, the Potency result is “inactive”.

Turning to `CC(=O)N(c1onc(C)c1C)S(=O)(=O)c1ccc(N)cc1`, the Potency entry was “inactive”.

For the compound `Cc1ccccc1C(N)=O`, the Potency entry is “inactive”.

For the compound `COCc1ccc(COC)cc1`, the Potency result was “inactive”.

Regarding `CC(C)CC(O)Cc1ccccc1` (stereo not given), the Potency result is “inactive”.

For the compound `CCCCCCCCOC(=O)CCCCCCCCC(=O)OCCCCCCCC`, the Potency entry is “inactive”.

Consider `NS(=O)(=O)c1ccc(NC(=O)CCC(=O)O)cc1`, for which the Potency entry was “inactive”.

As for `CCC(=O)OCc1ccc(OC)cc1`, the Potency result was “inactive”.

On to `CCn1cc(C(=O)O)c(=O)c2cc3c(cc21)OCO3`, for which the Potency entry is “inactive”.

On to `Cc1ccc(C)o1`, for which the Potency entry was “inactive”.

For `Cc1ccc2c(c1)OCC(=O)CO2`, the Potency result is “inactive”.

Take `C1COC1`: the Potency result is “inactive”.

`CCCC[O][Al]([O]CCCC)[O]CCCC`: the Potency entry was “inactive”.

In the case of `CCCCCCCCCCCCOCC1CO1` (stereo not given), the Potency entry is “inactive”.

As for `C#CC(O)CCC` (stereo not given), the Potency entry was “inactive”.

With `O=S(=O)(O)c1ccccc1O`, the Potency entry is “inactive”.

As to `CCCCCCN`, the Potency result was “inactive”.

Take `SCCSCCS`: the Potency result was “inactive”.

Turning to `NCCN1CCNC1=O`, the Potency result was “inactive”.

As to `NCC1CCCC(CN)C1` (stereo not given), the Potency entry is “inactive”.

For `C/C=C/C(=O)C1=C(C)C=CCC1(C)C`, the Potency entry is “inactive”.

Turning to `C/C(=N\O)[C@@H](C)NCC(C)(C)CN[C@H](C)/C(C)=N/O`, the Potency entry was “inactive”.

Consider `COc1cc(CCC(C)=O)ccc1O`, for which the Potency result is “inactive”.

As to `CO[Si](OC)(OC)c1ccccc1`, the Potency entry is “inactive”.

Regarding `CCCCC(CC)COC(C)=O` (stereo not given), the Potency result was “inactive”.

For `COC(=O)c1ccc2cc(C(=O)OC)ccc2c1`, the activation was 0.0556% [at 15.8 µM] (inactive).

In the case of `C[Si]1(C)O[Si](C)(C)O[Si](C)(C)O[Si](C)(C)O[Si](C)(C)O1`, the Potency result is “inactive”.

Turning to `S=C(NC1CCCCC1)NC1CCCCC1`, the Potency entry was “inactive”.

Turning to `O=C(NCN1CCOCC1)c1cnccn1`, the Potency entry is “inactive”.

For the compound `Cc1c(I)c(=O)n(-c2ccccc2)n1C`, the Potency was 37.9 nM (active).

The values are drawn from PubChem BioAssay (Tox21).
